High-throughput results: PubChem BioAssay, National Center for Advancing Translational Sciences (NCATS)
Most compounds without a hit are left out; they make up all but 21% or so of the library.
Pf growth 96h: Primary qHTS for delayed death inhibitors of the malarial parasite plastid, 96 hour incubation; P. falciparum luciferase reporter growth, 96 h; Potency, µM (series often up to 28.7 µM), usual class: inhibitors; 320,000 tested, 6.9% active; AID 504834, 2011
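Parasite growth measured via integrated firefly luciferase reporter in P. falciparum. Infected erythrocytes at 2% hematocrit, 0.05% parasitemia final were treated 96 hours at 37 C under 5% CO2, and luminescence was read.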
CHX counter: Cycloheximide Counterscreen for Small Molecule Inhibitors of Shiga Toxin; cell reporter, cycloheximide protein synthesis inhibition counterscreen; max response, %; 300,000 tested, 12% active; AID 2314, 2010; in the data active means max response mostly above about 13%, no sharp cut-off; inactive means mostly below about 14%; further: read at 38.3 µM for the half of the compounds with a filed dose
Shiga inhibitor: A qHTS for Small Molecule Inhibitors of Shiga Toxin; Vero cells, Shiga toxin protein synthesis inhibition reporter; inhibition, % at 38.7 µM; AID 2315, 2010; 290,000 tested, 9.2% active; in the data active means inhibition mostly above about 28%, no sharp cut-off; inactive means mostly below about 43%
Pf growth 48h: Primary qHTS for delayed death inhibitors of the malarial parasite plastid, 48 hour incubation | P. falciparum luciferase growth in erythrocytes, 48 h | Potency, µM (titrated, usually from 28.7 µM), most hits filed as inhibitors | 310,000 tested, 5.9% active
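A one-generation exposure of luciferase-tagged malaria parasites in RPMI 1640/Albumax erythrocyte culture, 37 C and 5% CO2. Inhibition is inferred from decreased luminescence after adding detection reagent.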
Sm TGR block: qHTS Assay for the Inhibitors of Schistosoma Mansoni Peroxiredoxins; Schistosoma mansoni thioredoxin glutathione reductase (TGR), Q962Y6; purified TGR, DTNB reduction, TNB absorbance 405 nm; Potency, µM (top dose mostly 114 µM), most hits filed as inhibitors; 360,000 tested, 3% active; further: nearly all actives have a fitted effect of over 60% in size
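TGR 20 nM + NADPH 100 uM (dispensed conc.), cpd preinc 15 min RT; start with NADPH (500 uM addition) then DTNB (15 mM addition). Kinetic TNB absorbance, 405 nm filter. Four-parameter Hill fit across titration.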
NS1 function inh: qHTS Assay for Inhibitors of Influenza NS1 Protein Function. Potency, µM (doses to about 46.1 µM). 270,000 tested, 0.4% active; calls by dose curve; further: actives are rising curves; nearly all actives have a fitted effect of over 50% in size
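Compounds were scored for reversing the slow growth caused by influenza A NS1 in S. cerevisiae, measured by optical density at 600 nm. Assay medium contained 2% galactose at pH 6.0; NS1-free yeast of the same strain were the positive control.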
Hits are given with their value; i = inactive; ? = inconclusive; nt = no result shown; [ ] = remark or other dose. Unless noted, the call rests on the fitted dose curve; in most records, active means well fitted curve in the direction sought with a large enough effect; inconclusive means small, poorly fitted or top-dose-only effect, or another doubt; inactive means no such curve, though single readings can be large; an effect the other way counts as inactive or inconclusive.

SMILES	Pf growth 96h	CHX counter	Shiga inhibitor	Pf growth 48h	Sm TGR block	NS1 function inh
Cn1c(N)c(C(=O)/C=C/c2ccccc2)c(=O)[nH]c1=O	i	48	69	i	i	i
O[C@@H]1[C@@H](O)C=C2CCN3Cc4cc5c(cc4[C@H]1C23)OCO5 (stereo partly drawn)	0.29µM	nt	nt	0.33µM	i	nt
O=C(O)CCc1ccc(-c2cccs2)n1NC(=O)c1ccco1	10.4µM	i	i	i	?	i
O=C1c2ccccc2C(=O)N1CCCC[C@]12Cc3ccccc3C(O1)c1c(c3ccccc3oc1=O)O2	?	i	i	?	i[22.9 µM]	i
COC(=O)c1coc(-c2ccc(OC)cc2)c1C(=O)OC	i	43	i	nt	i	i
Cc1ccc2nc(CN3CCN(C(=O)Nc4ccc(F)cc4)CC3)oc2c1	nt	nt	nt	nt	i	nt
CCCN(Cc1cc2cc(OC)ccc2[nH]c1=O)C(=O)c1ccco1	i	i	i	i	40µM	i
CCCCN(Cc1cc2cc(OC)ccc2[nH]c1=O)C(=O)c1ccco1	?	i	i	nt	45µM	i
Cc1cc(N2CCN(c3ccccn3)CC2)n2c(nc3ccccc32)c1C#N	i	i	i	4.7µM	i	i
Cc1ccc(OCC(=O)NC2CC(C)(C)NC(C)(C)C2)cc1C	i	i	i	i	i	i
CC(=O)N(O)C/C=C/c1cccc(Oc2ccccc2)c1	nt	i	i	nt	nt	nt
CCCN1CCN(CCCNC(=O)c2cc3c(=O)n(C)c4ccccc4c3n2C)CC1	i	i	i	nt	i	i
Cc1cc(=O)oc2c3c(cc(OCC(=O)Nc4cccnc4)c12)OC(C)(C)CC3	1.3µM	i	i	i	i	i
Oc1ccc(/C=N/NC(=S)Nc2cccnc2)c(O)c1O	?	i	i	?	10µM	i
CCOc1ccccc1NC(=O)CCc1c(C)nc2c3cccnc3nn2c1C	nt	nt	nt	nt	i	nt
C[C@@]12C(=O)Nc3ccc(Br)cc3C(=O)N1[C@H]1c3cc(Br)ccc3OC[C@@H]1[C@@H]2c1ccccc1	3.3µM	nt	nt	3.3µM	i	nt
O=C(C1CC1)N1CCN(c2ccnc3cc(Cl)ccc23)CC1	7.4µM	i	i	i	i	nt
CC1CC=CC2C1C(=O)N(Cc1ccccc1)C2c1ccc(F)c(-c2ccc(N(C)C)cc2)c1 (stereo not drawn)	nt	i	i	nt	nt	nt
CCc1nnc(NC(=O)CCC(=O)N2CCN(C3c4ccccc4-c4ccccc43)CC2)s1	i	i	i	i	i	i
O=C(COC(=O)C1=COCCO1)Nc1ncc(C(F)(F)F)cc1Cl	?	i	i	i	100µM	i
O=C(Nc1ccc(NC(=S)NC(=O)c2cccs2)cc1)c1ccco1	i	i	i	?	i	i
O=C(CSc1nc2c([nH]c3ccccc32)c(=O)n1-c1cccc(C(F)(F)F)c1)N1CCCC1	nt	nt	nt	nt	i	nt
C#CCOn1c(-n2nc(C)cc2C)nc2ccccc2c1=O	?	i	i	i	i	i
Cc1n[nH]c(C)c1S(=O)(=O)N(CC(=O)NCc1ccccc1Cl)c1ccc(C(C)C)cc1	nt	nt	nt	nt	i	nt
CCSc1nc(NCCN(C)C)c2c3c(sc2n1)COC(C)(CC)C3 (stereo not drawn)	12µM	30	i	3.3µM	?	i
SMILES	Pf growth 96h	CHX counter	Shiga inhibitor	Pf growth 48h	Sm TGR block	NS1 function inh
COc1ccccc1N(CC(=O)Nc1ccc2c(c1)OCCO2)S(=O)(=O)c1ccc(C)cc1	i	32	47	?	i	i
N#CC1=C(N)NC(SCC(=O)c2ccc(Br)cc2)=C(C#N)C12CCCCC2	15µM	i	i	?	i	i
CC(CN1CCCCC1)OC(=O)c1ccc2c(c1)OCO2 (stereo not drawn)	i	25	i	i	i	i
COc1ccc(-c2csc(N3C(=N)SCC3=O)n2)cc1	i	49	163	i	i	i
Cc1cc(O)c(C(c2cccc(Cl)c2)N2CCN(c3ccccc3)CC2)c(=O)n1Cc1ccco1 (stereo not drawn)	nt	nt	nt	nt	4µM	nt
Cc1cc(N/N=C\c2ccccc2)nc(-c2ccccc2O)n1	i	84	83	i	i	i
Cc1ccc(-c2nnc3ccc(SCC(=O)N4CCCc5ccccc54)nn23)cc1	10µM	i	i	?	i	i
Cc1ccsc1/C=C1/SC(=O)N(CC(=O)N2CCOCC2)C1=O	i	24.8	i	i	i	i
COc1ccc(C2c3cccn3CCN2S(=O)(=O)c2ccccc2[N+](=O)[O-])cc1OC (stereo not drawn)	nt	nt	nt	nt	i	nt
CC(=O)C1=C(O)C(=O)N(c2ccc(Br)cn2)C1c1ccccc1F (stereo not drawn)	i	i	i	i	i	i
COc1ccc(-n2nc3c(c2NC(=O)CC(C)C)CS(=O)C3)cc1 (stereo not drawn)	i	i	i	i	i	i
CCN1C(=O)c2ccccc2S(=O)c2ccc(C(=O)N3CCN(c4ccccc4OC)CC3)cc21 (stereo not drawn)	nt	nt	nt	nt	i	nt
O=C(c1ccc([N+](=O)[O-])o1)N1CCc2ccccc21	?	13.9	38.2	?	i	i
O=C(N/N=C/c1cn(-c2ccccc2)nc1-c1ccc(F)cc1)c1ccc2c(c1)OCO2	13µM	18	79	?	i	?
Cn1c(=O)c2c(nc(SCC(=O)NCc3ccc4c(c3)OCO4)n2Cc2ccc(F)cc2)n(C)c1=O	10µM	i	i	13µM	i	i
COc1cccc(N/C=C/C(=O)c2ccc(OC)c(OC)c2)c1	?	27	46	i	i	i
Cc1ccc(C(=O)O/N=C(\N)Cc2ccc([N+](=O)[O-])cc2)c(Cl)c1	i	9.8	i	?	i	i
CCOc1ccc(CCNC(=O)COC(=O)c2ccc(OC(C)C)cc2)cc1OCC	?	nt	nt	12µM	i	nt
COc1ccc(-n2cc(-c3ccccc3)c3c(SC(C)C(C)=O)ncnc32)cc1 (stereo not drawn)	nt	nt	nt	nt	i	nt
O=C(COc1ccccc1[N+](=O)[O-])N1CCN(S(=O)(=O)c2ccccc2)CC1	i	i	i	i	i	i
Fc1ccccc1Nc1nc2ccccc2o1	i	45.0	97.5	i	i	i
Cc1cc(C)nc(NS(=O)(=O)c2ccc(Br)s2)c1	?	i	i	nt	?	i
CCCn1c(C)nc2c(c1=O)c1nc3ccccc3nc1n2-c1ccc2c(c1)OCCO2	nt	nt	nt	nt	nt	i
Cc1cc(C)n2nc(C(F)(F)F)c(-c3ccccc3)c2n1	i	i	i	i	i	i
